MT1-MMP txn act = activates MT1-MMP transcription. activation factor at 10 µM. 86,000 compounds, 0.16% hits. HT1080 MT1-MMP promoter luciferase reporter, luminescence, overnight; active compounds read high;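 active = activation factor of at least 2 for MT1-MMP transcription at 10 µM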
ERb coact inh = blocks coactivator binding to human estrogen receptor beta | Q92731 | TR-FRET ER-beta LBD / SRC1-Cy5 peptide binding; receptor agonist-loaded with 1 µM estradiol | inhibition, % at 25.6 µM | 86,000 compounds, 1.3% hits;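 active = compounds whose percent inhibition of the receptor-coactivator binding signal exceeds about 50% in the single-dose screen, limit read from the data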;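 note: 0% = receptor plus peptide wells without compound and 100% = peptide-only wells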
ERa SRC1 inh = blocks coactivator binding to human estrogen receptor alpha | AID 629 | TR-FRET ER-alpha LBD / SRC-1 peptide, estradiol-bound | 86,000 compounds, 1.7% hits | inhibition, % at 25.6 µM; in the data active = inhibition above about 50%;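 note: 0% = receptor plus peptide control and 100% = peptide only without receptor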
Target sequence (P03372 whole entry, looked up, the tested form may be a part): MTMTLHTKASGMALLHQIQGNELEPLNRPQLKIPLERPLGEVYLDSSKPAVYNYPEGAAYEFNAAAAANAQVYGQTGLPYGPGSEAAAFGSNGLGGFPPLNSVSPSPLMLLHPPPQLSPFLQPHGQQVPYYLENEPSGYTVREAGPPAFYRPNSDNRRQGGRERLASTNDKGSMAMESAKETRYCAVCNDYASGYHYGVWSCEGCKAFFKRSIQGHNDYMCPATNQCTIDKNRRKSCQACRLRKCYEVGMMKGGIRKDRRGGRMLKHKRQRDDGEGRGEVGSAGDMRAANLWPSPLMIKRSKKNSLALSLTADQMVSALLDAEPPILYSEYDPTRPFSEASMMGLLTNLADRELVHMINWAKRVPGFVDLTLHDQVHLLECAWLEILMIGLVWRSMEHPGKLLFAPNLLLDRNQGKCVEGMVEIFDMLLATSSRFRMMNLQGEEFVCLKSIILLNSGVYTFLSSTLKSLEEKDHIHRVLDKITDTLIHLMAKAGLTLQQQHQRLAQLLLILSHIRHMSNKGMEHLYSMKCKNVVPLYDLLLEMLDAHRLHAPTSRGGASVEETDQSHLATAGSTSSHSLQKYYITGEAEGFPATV
Calb biofilm kill = kills Candida albicans biofilms; C. albicans biofilm + clotrimazole, Alamar Blue; inhibition, % at 6 µM; 85,000 compounds, 0.14% hits; AID 834;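 active = inhibition above 20%; inactive = inhibition below 20%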;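 note: preformed 24 hr biofilms exposed to compound for 48 hr; 0% = biofilm without compound and 100% = blank killed by clotrimazole plus chlorhexidine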
ERa coact pot = ER-alpha (human) coactivator binding potentiation; P03372; TR-FRET ERalpha-LBD/SRC-Cy5 coactivator binding, 2 h; 100 = basal binding, no effect; coactivator binding (% of control), % at 25.6 µM; 86,000 compounds, 1.3% hits; AID 639; in the data active = activity above about 200%;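 note: binding measured in presence of low estradiol as agonist stimulus; 0% = peptide alone without receptor and 100% = receptor with peptide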
EphB4 ephrin blk = blocks human EphB4 binding to ephrin-B2 | AID 720 | P54760 | inhibition, % at 7 µM | 97,000 compounds, 0.15% hits | EphB4 LBD / TNYL-RAW-Alexa532 peptide, fluorescence polarization;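 active = inhibition above the screen-wide mean inhibition plus 3 SD, cut at about 15% in these data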;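 note: 0% = DMSO wells and 100% = excess unlabeled TNYL-RAW peptide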
Starred values were filed as active, the others as inactive; . = no result given; + = active, no number; [ ] = dose if it differs, or a comment. Shown are actives, neighbours in structure and some others; about 3.2% of the full set was active somewhere.

SMILES	MT1-MMP txn act	ERb coact inh	ERa SRC1 inh	Calb biofilm kill	ERa coact pot	EphB4 ephrin blk
Cc1cc(=O)[nH]c(SCC(=O)Nc2ccc(C(=O)O)cc2)n1	1.3	-5	-6	2	94	1
CCOC(=O)c1csc(NC(=O)c2ccc(OC)c(OC)c2)n1	1.2	-3	-24	9	279*[fluorescence artefact?]	-2
COc1cccc(OCc2nc3c4cnn(-c5ccccc5)c4ncn3n2)c1	0.9	9	19	4	173	2
COc1ccccc1OCCC(=O)OCC(=O)Nc1ncc(Cl)cc1Cl	1.1	40	54*[fluorescence artefact?]	8	48	3
O=C(NCc1ccco1)c1nc2nc(-c3cccs3)cc(C(F)(F)F)n2n1	1.1	22	26	3	67	-4
Cc1cc2oc(=O)cc(COC(=O)c3n[nH]c4ccccc34)c2cc1C	1.2	21	24	5	338*	6
COc1ccccc1C(=O)Nc1nc(-c2ccc(S(=O)(=O)N3CCOCC3)cc2)cs1	0.8	3	1	9	399*[fluorescence artefact?]	1
CCCCCCN1CC(O)=C(c2nc3ccccc3[nH]2)C1=N	1.2	46	61*[fluorescence artefact?]	5	244*[fluorescence artefact?]	.
O=C(CSc1ncnc2c1oc1ccccc12)Nc1ccccc1F	1	55*[fluorescence artefact?]	47	4	406*[fluorescence artefact?]	-5
CCC(C)(C)c1ccc(OCCN2C(=O)NC(C)(C)C2=O)cc1	1	0	1	0	116	2
Clc1ccc(CSc2nnc(-c3cccnc3)n2Cc2ccco2)c(Cl)c1	1.1	-6	-2	8	103	-3
CC(C)(C)NC(=O)NC(=O)CSc1nnc(COc2ccccc2Cl)o1	1.1	-15	-2	0	91	1
c1ccc(Cn2nnc3c(NCc4ccc5c(c4)OCO5)nc(C4CC4)nc32)cc1	1.2	43	79*[fluorescence artefact?]	5	56	-8
COC(=O)Nc1ccc(S(=O)(=O)N2c3ccccc3CCC2C)cc1 (stereo not drawn)	1.1	3	0	5	86	.
CC1CN(C(=O)CCN2C(=O)c3ccccc3C2=O)CC(C)O1 (stereo not drawn)	1.2	-2	0	1	105	-4
CC(C)CCOc1ccc(C(=O)CCNC(C)C(=O)O)cc1 (stereo not drawn)	0.9	0	10	4	100	.
COc1ccccc1N1CCN(C(=O)C(=O)N/N=C/c2cccc(O)c2)CC1	.	.	.	.	.	-3
COC(=O)[C@H](Cc1ccccc1)NC(=O)[C@]1(C)C[C@H]1[C@H](NC(=O)OCc1ccccc1)c1ccccc1	1.1	.	.	.	.	.
Cc1sc2ncnc(Sc3nnnn3-c3ccccc3)c2c1C	1.1	9	18	4	202*[fluorescence artefact?]	-3
Cc1occc1C(=O)NCCCCNC(=O)c1ccoc1C	1	-7	-6	5	132	2
O=C(CSc1nc2ccccc2c(=O)[nH]1)c1ccc(O)c(O)c1	1.1	66*	59*[fluorescence artefact?]	-2	65	.
N#Cc1c(SCC(N)=O)nc2c(c1-c1ccc(OCc3ccccc3)cc1)CCCC2	1.3	-7	-13	3	+[fluorescence artefact?]	0
CCC(CC)C(=O)NCCc1cc2c(C)ccc(C)c2[nH]c1=O	1.1	2	54*[fluorescence artefact?]	9	105	.
CCOc1ccc(C2CC(c3cccc(OC)c3OC)n3nnnc3N2)cc1Cl (stereo not drawn)	1.1	-2	2	4	100	.
c1ccc2c(c1)oc1c(NCc3ccc4c(c3)OCO4)ncnc12	1.1	-5	-3	5	378*[fluorescence artefact?]	.
SMILES	MT1-MMP txn act	ERb coact inh	ERa SRC1 inh	Calb biofilm kill	ERa coact pot	EphB4 ephrin blk
c1ccc(-c2nc3c4ccccc4nc(N4CCN(c5ccccn5)CC4)n3n2)cc1	1.2	-1	15	11	215*[fluorescence artefact?]	.
CCCn1c(C)nc2c(c1=O)c1nc3ccccc3nc1n2CCc1ccccc1	1	33	53*	9	141	3
Cc1[nH]c2ccc(-c3nnc(SCC(=O)c4ccc(F)cc4)o3)cc2c1C	0.9	55*[fluorescence artefact?]	65*[fluorescence artefact?]	5	126	8
O=c1c2c3c(sc2nc2n1CCCCC2)CCC3	1.5	4	11	4	90	0
O=C(NCc1cccnc1)C1c2ccccc2C(=O)N1Cc1ccco1 (stereo not drawn)	1	51*[fluorescence artefact?]	0	8	93	4
COC(=O)[C@@]1(Cc2ccc(OC)cc2)[C@H]2c3cc(C(=O)N4CCCC4)n(CCc4c[nH]c5cc(F)ccc45)c3C[C@H]2CN1C(=O)c1ccccc1	1.1	.	.	.	.	.
CC1CCN(C(=O)CSc2ccc3nnc(-c4ccc(F)cc4)n3n2)CC1	1	-4	-1	8	106	.
O=C(c1ccco1)N1CCN(c2c(-c3ccccc3)c3cc(Cl)ccc3[nH]c2=O)CC1	1	16	25	6	223*[fluorescence artefact?]	4
COc1cc(-c2nnc(SCC(=O)c3cc(C)n(CC4CCCO4)c3C)o2)cc(OC)c1OC (stereo not drawn)	1.1	3	-2	-1	97	4
Cc1ccc(C)c(Cn2c(CN(C)Cc3ccccc3)nc3c2c(=O)n(C)c(=O)n3C)c1	1.1	-2	6	4	81	5
COC(=O)c1c(C)[nH]c(C(=O)COC(=O)Cc2ccc3c(c2)OCCO3)c1C	1.1	0	-1	11	260*[fluorescence artefact?]	-13
CCCCc1c2ccccc2nc2[nH]c3ccccc3c12	1.2	.	.	.	.	.
Cc1ccc(C)c(N2CCN(CC3CC=CCC3)CC2)c1 (stereo not drawn)	1.1	-4	2	7	115	-6
CCSc1nc2c(cnn2-c2ccc(C)c(C)c2)c(=O)[nH]1	1.2	65*[fluorescence artefact?]	70*[fluorescence artefact?]	15	239*[fluorescence artefact?]	-2
COc1ccc(NC(=O)C(CCS(C)(=O)=O)NC(C)=O)cc1 (stereo not drawn)	1.2	-15	-8	8	113	4
COC(=O)c1cc2ccsc2n1CC(=O)N(C)c1ccccc1	1	4	8	1	92	-5
COCCn1nnnc1CN1CCC(Cc2ccccc2)CC1	1.1	6	-4	6	126	-1
CSc1ccccc1NC(=O)c1noc2c1CCC2	1.6	86*	92*[fluorescence artefact?]	9	52	-1
Cc1ccc(-n2c(SCc3cc(=O)n4ccsc4n3)nnc2-c2cccnc2)c(C)c1	0.8	62*	75*[fluorescence artefact?]	3	120	0
COc1cccc(CNC(=O)c2ccc3nc[nH]c3c2)c1	1.1	7	-5	6	131	-1
O=C(CSc1ncnc2c1oc1ccccc12)Nc1nc2ccccc2s1	.	18	42	0	75	-1
COC(=O)N1[C@H](Cc2ccccc2)C=C[C@]1(C)C(=O)NCc1ccc(C)o1	1	.	.	.	.	.
COC(=O)c1ccccc1NC(=O)c1cc(-c2cccs2)on1	1.2	49	-2	11	251*[fluorescence artefact?]	3
COC(=O)C1=C(C)N2C(=O)CSC2=NC1c1ccc2c(c1)OCO2 (stereo not drawn)	1	0	2	-3	133	.
Cc1ccc(-n2c(=O)c(C#N)cc3c(=O)n4cccc(C)c4nc32)cc1	1.1	52*	62*	1	140	6

Bioassay records from PubChem BioAssay.
